The full ranking holds about 33,000 sequences; the median of “E-score (-0.5 to 0.5)” is about -0.011, and the highest 2% start at about 0.28. Only a selection was taken, and the highest values are over-represented in it overall.

The test concerns the target T1, Gcr1 (UniProt P07261).
T1 sequence: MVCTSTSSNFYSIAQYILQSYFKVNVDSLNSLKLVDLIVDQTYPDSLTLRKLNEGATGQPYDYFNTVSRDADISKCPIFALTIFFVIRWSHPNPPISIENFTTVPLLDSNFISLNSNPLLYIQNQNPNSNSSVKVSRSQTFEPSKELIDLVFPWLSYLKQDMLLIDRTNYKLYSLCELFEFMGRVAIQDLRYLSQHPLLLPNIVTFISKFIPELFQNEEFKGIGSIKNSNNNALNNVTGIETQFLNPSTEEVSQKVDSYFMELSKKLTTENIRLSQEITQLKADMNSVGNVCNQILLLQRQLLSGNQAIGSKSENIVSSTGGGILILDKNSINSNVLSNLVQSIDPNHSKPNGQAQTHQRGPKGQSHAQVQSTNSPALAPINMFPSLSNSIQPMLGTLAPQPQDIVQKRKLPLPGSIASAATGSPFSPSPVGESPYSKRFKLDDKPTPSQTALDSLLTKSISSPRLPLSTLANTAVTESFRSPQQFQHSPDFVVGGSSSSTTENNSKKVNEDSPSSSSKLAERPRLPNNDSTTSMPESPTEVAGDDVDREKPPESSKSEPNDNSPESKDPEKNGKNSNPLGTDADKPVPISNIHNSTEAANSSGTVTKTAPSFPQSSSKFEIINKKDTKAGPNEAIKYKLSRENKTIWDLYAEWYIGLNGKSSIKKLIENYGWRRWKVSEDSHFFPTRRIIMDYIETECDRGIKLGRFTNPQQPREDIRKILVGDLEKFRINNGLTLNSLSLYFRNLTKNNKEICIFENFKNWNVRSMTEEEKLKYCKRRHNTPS
Put plainly: PBM E-score (8-mer binding enrichment) (E-score (-0.5 to 0.5)); higher = stronger / more preferred TF binding. The conditions noted are these: protein concentration: 100 nM; construct: GST-full length. The method in brief:
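PURExpress in vitro transcription/translation supplied GST-tagged yeast transcription factors, either full-length or DNA-binding domain. Applied at about 100-200 nM to universal all-10-mer Agilent arrays double-stranded by primer extension, the bound protein was detected with fluorescent anti-GST. E-scores, modified Wilcoxon-Mann-Whitney statistics, were given by the Universal PBM Analysis Suite to ungapped eight-base words pooled with their reverse complements after masliner normalisation.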
As to CGGATTCA, the “PBM E-score” value turned out to be -0.0182.

In the case of CACAGAGG, the “PBM E-score” value is -0.185.

As to CACGAAGC, the “PBM E-score” value is 0.311.

Turning to GAACTGGA, the “PBM E-score” value came out at 0.303.

ACGGCGCT: the “PBM E-score” value amounted to -0.00448.

In the case of CGCATCTC, the “PBM E-score” value came out at 0.0271.

For GGACGCCA, the “PBM E-score” value was determined as 0.418.

As for ACGGATGC, the “PBM E-score” value was 0.183.

As for AAAGCCAC, the “PBM E-score” value is 0.0178.

For the sequence TGATCCCA, the “PBM E-score” value was 0.065.

Consider ATCCTACG, for which the “PBM E-score” value amounted to -0.00941.

With GGCGTCAA, the “PBM E-score” value amounted to -0.0289.

On to AGCCACAA, for which the “PBM E-score” value was determined as 0.15.

Regarding GGAACCTA, the “PBM E-score” value came out at 0.401.

Take CTAGCACC: the “PBM E-score” value worked out at 0.31.

Take AGCATCAA: the “PBM E-score” value stood at 0.0409.

As for ACATATCA, the “PBM E-score” value came to 0.129.

On to CTACTATC, for which the “PBM E-score” value is 0.146.

With GCGCTTCC, the “PBM E-score” value turned out to be 0.348.

Consider AATACAGG, for which the “PBM E-score” value is 0.343.

Consider CGGGAAGC, for which the “PBM E-score” value stood at 0.317.

Regarding CCGTCCAA, the “PBM E-score” value turned out to be 0.13.

For the sequence CCACCGCG, the “PBM E-score” value is -0.0592.

As for ACAAGACC, the “PBM E-score” value turned out to be -0.0386.

In the case of AAGCAGCT, the “PBM E-score” value was 0.33.

Turning to CTGCGACA, the “PBM E-score” value came to -0.106.

For GGGGGCGA, the “PBM E-score” value is -0.0875.

With ACTTTAAA, the “PBM E-score” value turned out to be 0.0642.

On to GACGCCGC, for which the “PBM E-score” value worked out at 0.37.

For GCAGATTA, the “PBM E-score” value is 0.0499.

Consider ACGGCGTC, for which the “PBM E-score” value was determined as 0.243.

For the sequence CATGCTGA, the “PBM E-score” value was -0.229.

With CGTCTCCC, the “PBM E-score” value is 0.0616.

In the case of AGCCCGCA, the “PBM E-score” value is 0.225.

Consider CAACAGGA, for which the “PBM E-score” value was 0.226.

As to GGGTTAAC, the “PBM E-score” value was 0.0316.

As to AGTCAGCG, the “PBM E-score” value is 0.0668.

GGAGCCCC: the “PBM E-score” value was determined as 0.265.

For GACAAACA, the “PBM E-score” value is -0.0622.

For the sequence TGCGCCCA, the “PBM E-score” value amounted to 0.0933.

As for ACACGCAC, the “PBM E-score” value stood at 0.0159.

GGGCACCA: the “PBM E-score” value worked out at 0.364.

For the sequence GCATCCAA, the “PBM E-score” value worked out at 0.366.

In the case of AAAGGGTT, the “PBM E-score” value was -0.0414.

Consider ATTTCGGG, for which the “PBM E-score” value is 0.0915.

Consider CGGAAGCC, for which the “PBM E-score” value was 0.451.

Regarding CACCTTAG, the “PBM E-score” value is 0.141.

As for TCCCGCAA, the “PBM E-score” value was 0.0539.

In the case of CGAGAGGA, the “PBM E-score” value is -0.113.

Take AGGGAAAT: the “PBM E-score” value was -0.173.

On to AGGACGCG, for which the “PBM E-score” value amounted to 0.283.

Regarding ATTAGTGC, the “PBM E-score” value was -0.00168.

With ACGCATCG, the “PBM E-score” value turned out to be -0.00937.

On to TACCTAAA, for which the “PBM E-score” value was 0.0795.

For CCCTACTA, the “PBM E-score” value was 0.0892.

Regarding ACCAGCTC, the “PBM E-score” value was determined as -0.149.

TAACCATA: the “PBM E-score” value was 0.0179.

With GGGCCTAC, the “PBM E-score” value worked out at -0.25.

With AGGCTTCA, the “PBM E-score” value is -0.0957.

Regarding AAGATTAA, the “PBM E-score” value is 0.233.

With AGGGCTTG, the “PBM E-score” value amounted to -0.209.

Regarding AATAGCCG, the “PBM E-score” value is -0.0191.

As to AATACTGA, the “PBM E-score” value is 0.0152.

Regarding ACCCTGAA, the “PBM E-score” value is 0.192.

In the case of CGGACGTC, the “PBM E-score” value came to 0.134.

In the case of ACATCCCA, the “PBM E-score” value was 0.0139.

Consider AATTAGGT, for which the “PBM E-score” value was 0.0846.

Consider ATATTCCG, for which the “PBM E-score” value was 0.131.

TAGAAGAA: the “PBM E-score” value turned out to be 0.352.

Turning to ACGGTCGA, the “PBM E-score” value was -0.354.

Turning to GAGTCCCC, the “PBM E-score” value was determined as -0.0421.

As for ATTTGCAC, the “PBM E-score” value came out at 0.0134.

Take GCATCTAA: the “PBM E-score” value was 0.303.

CACCACCG: the “PBM E-score” value is -0.0609.

On to GCGTATAA, for which the “PBM E-score” value turned out to be 0.353.

For CCAAGGTC, the “PBM E-score” value was found to be -0.0561.

Regarding ATTCCAGA, the “PBM E-score” value came out at 0.286.

Take AAAATGCG: the “PBM E-score” value turned out to be 0.143.

On to AGGCAGCG, for which the “PBM E-score” value was 0.0171.

Regarding AGGAGCCG, the “PBM E-score” value came to 0.269.

On to TGAGGGAA, for which the “PBM E-score” value turned out to be -0.101.

Regarding AGCAACCA, the “PBM E-score” value was 0.349.

Turning to CCCACTAC, the “PBM E-score” value is 0.187.

In the case of TAAATACA, the “PBM E-score” value is 0.161.

Regarding CGAATGGC, the “PBM E-score” value was 0.137.

Turning to AATTTGTC, the “PBM E-score” value was -0.00767.

On to ACTAATGC, for which the “PBM E-score” value is 0.0263.

AGATTCAG: the “PBM E-score” value is 0.117.

(Values after the supplement of paper PMC3334620.)
